HTT prom inh: Primary qHTS for Identification of Small Molecule Inhibitors of Huntingtin Promoter Activity; HEK293 HTT promoter firefly luciferase reporter, 24 h; Potency, µM (highest dose often 57.5 µM), inactives show at the highest dose activity change, negative = inhibition, actives largely listed as inhibitors; 48,000 compounds, 0.93% hits; AID 1508623, 2021; also: nearly all actives have a fitted effect of over 50% in size
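Quantitative HTS used concentration series of up to 57.5 uM final on HEK293 luciferase reporter cells, 24 h at 37 degrees C. Readout was Dual-Glo firefly luminescence.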
NTMT1 inh: Primary qHTS for Inhibitors of N-terminal methyltransferase 1 (NTMT1): MTaseGlo Assay; AID 1645870, 2021; Potency, µM (series often up to 114 µM), for inactives: at the top dose activity change, negative = inhibition, usual class: inhibitors; NTMT1 MTase-Glo SAH luminescence, purified enzyme; 59,000 compounds, 2.5% hits;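 also: plate controls were DMSO vehicle for no effect and no enzyme for full effect; nearly all actives have a fitted effect of over 65% in size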
Target sequence (Q9BV86 whole entry, looked up): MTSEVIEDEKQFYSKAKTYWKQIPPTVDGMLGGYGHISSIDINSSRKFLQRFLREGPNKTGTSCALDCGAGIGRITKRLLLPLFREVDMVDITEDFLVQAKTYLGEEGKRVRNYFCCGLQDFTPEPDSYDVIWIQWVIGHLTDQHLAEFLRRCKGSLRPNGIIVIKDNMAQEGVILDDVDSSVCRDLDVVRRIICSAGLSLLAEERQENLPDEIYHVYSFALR
HTT-AS act: Primary qHTS for Identification of Small Molecule Activators of Huntingtin-Antisense Promoter Activity | 48,000 compounds, 0.24% hits | Potency, µM (series often up to 57.5 µM), for inactives: top-dose activity change, positive = activation, hits mostly activators | HEK293 HTT-AS promoter firefly luciferase reporter, 24 h; response scale: percent change from vehicle, -100% = no light; also: nearly all actives have a fitted effect of over 55% in size
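HEK293 Fluc reporter, 2,500 cells/well, 24 h pre-culture; cpds up to 57.5 uM final, 24 h 37 degrees C; Dual-Glo, 10 min RT; normalized vehicle = 0%, zero RLU = -100%.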
Active calls of the source: *; ? = inconclusive; nt = no result given; ! = not active in a repeat; [ ] = another dose, or the depositor's remark. The sample as a whole holds a higher share of hits than the screen did. Calls follow the shape of the dose curve; as a rule, active = well fitted curve in the direction sought with a large enough effect; inconclusive = small, poorly fitted or top-dose-only effect, or another doubt; inactive = no such curve, though single readings can be large; an effect the other way counts as inactive or inconclusive. Potency is read from the fitted curve at half-maximal effect.

SMILES	HTT prom inh	NTMT1 inh	HTT-AS act
O=C(NCC(c1cccnc1)N1CCN(c2ccccc2F)CC1)C(=O)Nc1ccc(F)cc1F (stereo not given)	-28.2%	13.9%	-8.8%
Cc1ccc(-n2ncc3c(NCCO)ncnc32)cc1Cl	61.9%	35.5µM*	?
Cc1oc(-c2ccc(C(=O)Nc3ccc(F)cc3)cc2)nc1COc1ccccc1	?	-5.8%	-19.7%
CCCNS(=O)(=O)c1ccc2nc(NC(=O)c3ccc(F)cc3)sc2c1	?	8.91µM*	-11.6%
O=C(Nc1cc(Cl)cc2c1[nH]c1cnccc12)c1cccnc1	0.6%	17.8µM*!	-41.1%
COc1ccc(OC)c(NC(=O)c2c(NCc3ccc(C)o3)sc3c2CCCCC3)c1	4.4%	?	-0.4%
Cc1nc2cc(-c3cccc(F)c3)nn2c(C)c1CCC(=O)NC1CCCCC1	1.26µM*	-11.1%	-68.8%
CSc1ccc(C(=O)/C=C/c2cc(C)c(OC(C)(C)C(=O)O)c(C)c2)cc1	nt	7.2%[228 µM]	nt
FC(F)(F)c1ccccc1-c1nc(NCc2ccc(-c3ccncc3)cc2)c2ccccc2n1	nt	-0.3%	nt
CCc1ccc2nc(N3CCC(C(=O)O)CC3)sc2c1	10µM*	-0.4%	-75.0%
O=C(O)c1ccccc1-c1ccc(/C=c2\sc3nc4cc(Br)cnc4n3c2=O)o1	nt	35.5µM*	nt
Cc1ccc(OCCn2c(CCNC(=O)c3cccc(F)c3)nc3ccccc32)cc1	nt	-6.3%	nt
CN(C)c1ccc(CNc2nc(-c3ccco3)nn2S(=O)(=O)c2ccc(Cl)cc2)cc1	38.2%	-2.4%	?
CCOc1ccc(S(=O)(=O)N2CCN(Cc3nc4ccc(C)cc4o3)CC2)cc1	?	3.8%	-28.0%
Cc1ccc(S(=O)(=O)NCC(Nc2cccc(Cl)c2)c2ccccc2)cc1 (stereo not given)	25.1µM*	14.7%	-56.4%
CC(=O)Nc1cc(-c2nc3ccccc3s2)ccc1C	63.6%	-3.8%	6.31µM*
CC(C)CC1NC(=O)C(C(C)c2ccccc2)NC(=O)C(C(C)C)NC(=O)C(C)NC(=O)CCCNC(=O)C(Cc2c[nH]c3ccccc23)NC(=O)C(C)NC1=O (stereo not given)	nt	3.2%[12.6 µM]	nt
COc1ccc(-c2coc3c2c(C)cc2oc(=O)c(CC(=O)O)c(C)c23)cc1	15.6%	-16.0%	-16.2%
COc1ccc(/C=C(\C#N)c2nc3ccccc3n2C)c(OC)c1	65.8%	?	3.55µM*
Cc1cccc(-n2cnc3cc(C(=O)N4CCOCC4)ccc32)c1	nt	36.6%	nt
CN[C@@H](C)C(=O)N[C@H](C(=O)N1CCC[C@H]1c1nc(C(=O)c2ccc(F)cc2)cs1)C1CCCCC1	nt	10.9%	nt
COc1ccc(-c2cc(C(C)=O)c(C)n2CCC(=O)Nc2ccc(C)cc2Cl)cc1	-38.9%	89.1µM*	-33.2%
O=C(NCCc1nc2ccccc2n1CCOc1ccccc1[N+](=O)[O-])C1CCCCC1	nt	17.3%	nt
CN(C)CCC[C@@]1(c2ccc(F)cc2)OCc2cc(C#N)ccc21	-9.7%	25.1µM*	-8.4%
O=C(Cc1ccccc1)Nc1sc2c(c1C(=O)Nc1ccccc1Cl)CCCC2	4.8%	89.1µM*	-14.6%
SMILES	HTT prom inh	NTMT1 inh	HTT-AS act
CN(C)CCCN1c2ccccc2Sc2ccc(C(F)(F)F)cc21	-16.5%	?	-23.0%
Cc1ccc(OCCn2c(CCNC(=O)c3c(F)cccc3F)nc3ccccc32)cc1	nt	12.0%	nt
CCCc1ccc(NC(=O)c2ccc3c(c2)NC(=O)CS3)cc1	nt	-1.1%	nt
CC1=CC(=O)CC(C)(CO[C@@H]2O[C@H](CO)[C@@H](O)[C@H](O)[C@H]2O)C1(O)/C=C/C(C)=C/C(=O)O (stereo not given in full)	nt	1.5%[29.8 µM]	nt
COC(=O)C(NC(=O)CCc1c(C)nc2cc(-c3cccc(F)c3)nn2c1C)C(C)C (stereo not given)	11.2µM*	15.2%	-65.7%
C=CCC1=C[C@]2(OC)[C@H](C)[C@@H](c3ccc4c(c3)OCO4)O[C@]2(OC)CC1=O	nt	7.4%[29.8 µM]	nt
Cc1ccc(N2C(=O)N(Cc3cccc(Cl)c3)c3ccccc3S2(=O)=O)cc1	?	-24.8%	-27.1%
CC(=O)Nn1c(C)nc2sc3c(c2c1=O)CCNC3	nt	6.9%[57.5 µM]	nt
COc1cccc(CSc2nc3n(n2)C(c2ccc(C(=O)O)cc2)C(C(=O)Nc2ccccc2)=C(C)N3)c1 (stereo not given)	12.9%	44.7µM*	6.2%
O=C1CCCC2=C1C(c1cccc(Oc3ccccc3)c1)N=C(Nc1nc3ccccc3o1)N2 (stereo not given)	nt	13.4%	nt
CN1CC[C@@H](c2c(O)cc(O)c3c(=O)cc(-c4ccccc4Cl)oc23)[C@@H](O)C1	?	24.1µM*!	?
O=C1c2ccccc2C(=O)N1c1ccccn1	nt	-5.5%	nt
O=C(CNS(=O)(=O)c1cccs1)N1CCN(c2cccc(C(F)(F)F)c2)CC1	?	-4.4%	-27.0%
CC1(C)CCCC2(C)C1CC(=O)C13CC(CCC12)C(O)(CO)C3 (stereo not given)	nt	-1.0%[29.8 µM]	nt
Cc1c(-c2ccnn2C)cc(C(=O)NCc2ccc(S(C)(=O)=O)cn2)c(=O)n1-c1cccc(C(F)(F)F)c1	nt	6.6%	nt
Cc1cccc(N2CCN(S(=O)(=O)c3cc(C(=O)Nc4ccc(Oc5ccccc5)cc4)ccc3F)CC2C)c1 (stereo not given)	1µM*	5.1%	-46.1%
O=C(c1ccc2nccnc2c1)N1CCCCC1	nt	9.2%[57.5 µM]	nt
O=C(Nc1ccccc1C(F)(F)F)N1Cc2ccccc2Oc2ncccc21	18.7%	3.5%	5.4%
C=C(C(=O)OC)C1C(O)CC2(C)C(O)CCC(=O)C2C1O (stereo not given)	nt	9.0%[57.5 µM]	nt
Cc1cccc(NC(=O)c2ccc(F)c(S(=O)(=O)N3CCN(c4ccc(F)cc4)CC3)c2)c1	?	7.3%	-30.7%
O=C(Nc1cccc(-c2nn3c(=O)cc(N4CCNCC4)nc3s2)c1)c1ccon1	nt	-18.2%	nt
Cc1c(C(=O)N2CCOc3ccc(-c4ccc(N)nc4)cc3C2)ccc(S(C)(=O)=O)c1F	nt	50.1µM*!	nt
CN(C)CCn1nnnc1SCC1=C(C(=O)O)N2C(=O)[C@@H](NC(=O)Cc3csc(N)n3)[C@H]2SC1	3.5%	-21.0%[57.5 µM]	1.7%
CC1=C(C(=O)Nc2ccc(Cl)cc2)C(c2ccccc2C)n2ncc(C(=O)Nc3ccc(C)cc3)c2N1 (stereo not given)	?	4.9%	-30.5%
CCCCC[C@H](O)C=C[C@H]1[C@H](O)CC(=O)[C@H]1CCCCCCC(=O)O	-6.0%	-16.1%[57.5 µM]	?
COc1cc2c(Nc3ccc(Cl)c(Cl)c3F)ncnc2cc1OCC1C[C@@H]2CN(C)C[C@H]2C1	?	24.1µM*	-50.2%
Cc1ccc(NC(=O)c2cccc(N3CCCS3(=O)=O)c2)cc1	10.0%	14.9%	?
COc1ccccc1CNC(=O)c1ccc(-c2nc(CN3CCc4ccccc43)c(C)o2)cc1	17.8µM*	10.8%	-36.6%

Compound activity as filed in PubChem BioAssay.
